Potency data for 40 compounds are collected here from PubChem BioAssay AID493169 (National Center for Advancing Translational Sciences (NCATS), 2011).

Molecules are shown by their SMILES. Inconclusive results are not listed. Entries that show only a call come without a potency. Activity calls are given as the source filed them. Calls follow the shape of the dose curve; as a rule, active = well fitted inhibition curve with a large enough effect; inconclusive = small, poorly fitted or top-dose-only effect; inactive = flat fitted curve, though single readings scatter.
Potency is read from the fitted curve at half-maximal effect.

This assay can be described thus: CHOP2 Reporter Counterscreen Assay for Inhibitors of Ubiquitin-specific Protease USP2a.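 Also: activated enterokinase alone at 50 pM in a cell-free format rather than USP2a or CHOP2; nearly all actives have a fitted effect of over 55% in size.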 As to conditions: purified enterokinase, fluorogenic substrate, 485/531 nm; series mostly up to 38.3 µM. A digest of the protocol:
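Fluorescence (485/531 nm) read 10 min after adding 25nM reporter substrate to 50 pM activated EK preincubated 30 min RT with compound; Tris pH 8.0/CaCl2/CHAPS buffer. Data normalized to buffer-alone inhibition; concentration-response curves fitted.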
On the technique in general: Counterscreens check selectivity or assay interference.
In the case of `CN(c1cccc(NC(=O)Nc2cccc(Cl)c2)c1)S(C)(=O)=O`, the Potency entry was “inactive”.
The same measure for `Cc1cc(Cl)ccc1NC(=S)NCCCN1CCCC1=O`: “inactive”; for `COc1ccc(N(C(=O)C(C)C)S(=O)(=O)c2ccc(Cl)cc2)cc1`: “inactive”.
Then `C[C@H](CO)N1C[C@H](C)[C@@H](CN(C)S(=O)(=O)c2ccc(Cl)cc2)Oc2ccc(NS(=O)(=O)c3ccccc3)cc2CC1=O`, with “inactive”.
Then `C/C(=N/NC(=O)c1cc2ccccc2cc1O)C1C(=O)c2ccccc2C1=O`, with “inactive”; and `COc1ccc2[nH]c(=O)c(CN(C)C(=O)C3CCCCC3)cc2c1`, with “inactive”; and `Cc1c(NC(=O)c2ccc(COc3ccc4ccccc4c3)o2)c(=O)n(-c2ccccc2)n1C`, with “inactive”.
For `NC1=NC2(CCC(c3ccccc3)CC2)n2c(nc3ccccc32)N1` (stereo not given), the Potency entry is “inactive”.
As for `CC1=C(C(=O)OC(C)C)C(C)C(C(=O)OC(C)C)=C(C)N1`, the Potency result is “inactive”.
Then `O=C(COc1ccccc1)Nc1nnc(-c2ccc(Cl)s2)o1`, with “inactive”.
The same measure for `CCOC(=O)C1=CN(Cc2cccc(F)c2)S(=O)(=O)NC1c1ccc(Br)cc1F` (stereo not given): “inactive”; for `CCCCCCCCCCOC(=O)Cn1c(COc2ccc(Cl)cc2)[n+](C)c2ccccc21`: 8.91 µM (active); for `COc1cc(OC)cc(-c2c(C#Cc3ccsc3)c3cc(-c4ccc(OC)c(F)c4)ccc3n2C)c1`: “inactive”.
Consider `COc1cc(C)ccc1OCCOc1cc(C)ccc1Cl`, for which the Potency entry is “inactive”.
The same measure for `Cc1ccc(NC(=O)CSc2nnc(COc3ccc(C#N)cc3)n2-c2ccccc2)cc1C`: “inactive”.
Take `COC(=O)c1cc2sc(Cl)cc2n1Cc1nc(-c2ccccc2)oc1C`: the Potency entry is “inactive”.
Then `CCCCCCCCCC[N+](C)(C)CC/C=C1/c2ccccc2Sc2ccc(Cl)cc21`, with 7.94 µM (active); and `c1coc(CNc2nc(-c3cccs3)cs2)c1`, with “inactive”.
Then `Cc1cc(=O)oc(C)c1C(=O)NCCc1ccccc1`, with “inactive”; and `CC(C)(C)C1CCC(=NNC(=O)CN(c2ccccc2)S(C)(=O)=O)CC1` (stereo not given), with “inactive”.
As for `O=C(C1CCCN(S(=O)(=O)c2cccc3cccnc23)C1)N1CCN(c2ccccc2F)CC1` (stereo not given), the Potency entry was “inactive”.
As for `CN(C)CCOCCP(=O)(c1ccccc1)c1ccccc1`, the Potency result was “inactive”.
Regarding `Cc1ccc(C2=[N+]([O-])C(C)N(O)C2(C)C)o1` (stereo not given), the Potency entry is “inactive”.
Turning to `O=C(Nc1ccc(N2CCCC2)cc1)c1ccc(Br)cc1`, the Potency is 5.01 µM (active).
The same measure for `COc1ccc(CC(=O)c2ccccc2C(=O)O)cc1`: “inactive”.
The same measure for `Cc1ccc(SCC(=O)NCC(C)C)cc1`: “inactive”; for `COC(=O)CCC(=O)Nc1sc2c(c1C#N)CCCC2`: “inactive”.
Then `CC(C)(C)NC(=O)C(c1ccco1)N(C(=O)c1ccc(CN2CCOCC2)o1)c1ccccc1` (stereo not given), with “inactive”; and `CCCCCCCCCS(=O)(=O)N/N=C/c1cccc([N+](=O)[O-])c1`, with “inactive”; and `COc1ccc2nc(C)cc(SCC(=O)N/N=C/c3c(OC)ccc4ccccc34)c2c1`, with “inactive”.
Take `O=C(CSc1nnc(SCc2ccccc2)s1)N/N=C/C=C/c1ccco1`: the Potency was 2.51 µM (active).
The same measure for `C=CCOc1cccc(C2C(C(=O)c3ccco3)=C(O)C(=O)N2CCN(CC)CC)c1` (stereo not given): “inactive”.
As for `Cc1ccc(C(=O)Nc2nnc(CC(=O)N/N=C/c3ccc(O)c(O)c3)s2)cc1`, the Potency is 2.82 µM (active).
The same measure for `Clc1ccccc1-c1nnc2sc(-c3cccs3)nn12`: “inactive”; for `Oc1ccc(/C=N/NC(=S)N/N=C/c2ccc(O)cc2)cc1`: “inactive”; for `CCCOc1ccc(-c2nc(C#N)c(N3CCN(CC)CC3)o2)cc1`: “inactive”.
`O=C(Nc1nnc(SCC(=O)N2CCCC2)s1)C1CC(=O)N(c2ccc(F)cc2)C1` (stereo not given): the Potency was 10 µM (active).
`COc1cc(/C=C/C(=O)OCC(=O)NC(=O)NCc2ccco2)ccc1OC(F)F`: the Potency result was “inactive”.
The same measure for `CCOC(=O)c1sc(NC(=O)Nc2ccccc2)cc1C`: “inactive”.
Turning to `CCCCNc1nc2ccccc2nc1NS(=O)(=O)c1cccs1`, the Potency entry was “inactive”.
